A short description of assay [1]: E. coli DRC41 culture turbidity changes, primary screen, E. coli filamentation inducer project, strain DRC41, OD650, 48 h (AID 1152).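 Further: E. coli MC1000 strain DRC41 lacking acrAB efflux pump and sulA.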 Particulars: E. coli DRC41 (acrAB sulA), higher = more signal, called active from +8 up or from −8 down.
A short description of assay [2]: small-molecule binders of probe aLefty1, primary screen, biochemical, small-molecule microarray, 635/667 nm fluorescence (AID 1153).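 Further: score merges spot fluorescence with signal-to-noise ratio from the scanned slide images.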 Particulars: higher = more signal.
Assay [3] can be described thus: PSAC antagonists in infected red cells, primary screen, cell-based, P. falciparum Indochina, OD700, 1 h (AID 1154). To be noted: P. falciparum Indochina infected RBC osmotic lysis, higher = more signal, called active from +8 up or from −8 down.
Assay [4] in a line: PSAC antagonists in infected red cells, primary screen, cell-based, P. falciparum Indochina, OD700, 2 h (AID 1155).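 Further: lysis reports solute entry through the parasite surface anion channel PSAC; channel blockers reduce lysis of infected cells.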 To be noted: P. falciparum Indochina infected erythrocytes, osmotic lysis OD700; higher = more signal, called active from +8 up or from −8 down.
Assay [5] in a line: osmotic lysis modulators in infected erythrocytes, primary screen, PSAC antagonist project, cell-based, P. falciparum Indochina, OD700, 3 h (AID 1156). To be noted: higher = more signal, called active from +8 up or from −8 down.
Assay [6] in a line: PSAC antagonists in infected red cells, primary screen, cell-based, P. falciparum Indochina, OD700, 18 h (AID 1157). Particulars: P. falciparum Indochina infected erythrocytes, osmotic lysis OD700, 18 h; higher = more signal, called active from +8 up or from −8 down.
Assay [7] can be described thus: modulators of S6 phosphorylation in cells, primary screen, cell-based, A549, cytoblot, luminescence, serum-stimulated (AID 1158).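 Further: serum-stimulated A549 lung adenocarcinoma cells; signal is phosphorylated S6 detected by cytoblot immunostaining with HRP secondary.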 Particulars: A549 phospho-S6 cytoblot, 5 h, higher = more signal.
In assay [8] the target is NADPH oxidase 2 (Homo sapiens) (UniProt P04839). The assay is described as follows: NOX2-dependent H2O2 signal modulators, primary screen, NOX inhibitor project, cell-based, HEK293-NOX2, PMA-stimulated, Amplex Red fluorescence (AID 1159). Further: test concentration not given here. Particulars: 45 min, higher = more signal, called active from +8 up or from −8 down.
Chain of NADPH oxidase 2 (Homo sapiens) (P04839 whole entry, looked up): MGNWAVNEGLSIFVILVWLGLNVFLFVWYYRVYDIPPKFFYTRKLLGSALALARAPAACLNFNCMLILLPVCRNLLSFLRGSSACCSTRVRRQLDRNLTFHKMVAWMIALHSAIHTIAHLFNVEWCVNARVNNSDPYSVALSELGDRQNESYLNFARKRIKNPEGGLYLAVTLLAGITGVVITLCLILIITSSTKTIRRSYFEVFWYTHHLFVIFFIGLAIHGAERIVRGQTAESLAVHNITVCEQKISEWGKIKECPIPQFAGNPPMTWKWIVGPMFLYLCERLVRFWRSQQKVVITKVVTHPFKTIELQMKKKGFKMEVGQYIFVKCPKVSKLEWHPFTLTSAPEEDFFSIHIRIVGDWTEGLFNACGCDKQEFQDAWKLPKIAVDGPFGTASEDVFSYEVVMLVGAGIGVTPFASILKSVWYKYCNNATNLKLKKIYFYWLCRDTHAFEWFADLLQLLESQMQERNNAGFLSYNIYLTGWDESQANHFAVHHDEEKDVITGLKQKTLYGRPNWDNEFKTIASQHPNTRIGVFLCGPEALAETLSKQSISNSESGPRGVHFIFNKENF
In assay [9] the target is NADPH oxidase 4 (Homo sapiens) (UniProt Q9NPH5). The experiment in a line: NOX4-dependent H2O2 signal modulators, primary screen, NOX inhibitor project, cell-based, HEK293-NOX4, tetracycline-induced, Amplex Red fluorescence (AID 1160). To be noted: 45 min, higher = more signal, called active from +8 up or from −8 down.
Chain of NADPH oxidase 4 (Homo sapiens) (Q9NPH5 whole entry, looked up): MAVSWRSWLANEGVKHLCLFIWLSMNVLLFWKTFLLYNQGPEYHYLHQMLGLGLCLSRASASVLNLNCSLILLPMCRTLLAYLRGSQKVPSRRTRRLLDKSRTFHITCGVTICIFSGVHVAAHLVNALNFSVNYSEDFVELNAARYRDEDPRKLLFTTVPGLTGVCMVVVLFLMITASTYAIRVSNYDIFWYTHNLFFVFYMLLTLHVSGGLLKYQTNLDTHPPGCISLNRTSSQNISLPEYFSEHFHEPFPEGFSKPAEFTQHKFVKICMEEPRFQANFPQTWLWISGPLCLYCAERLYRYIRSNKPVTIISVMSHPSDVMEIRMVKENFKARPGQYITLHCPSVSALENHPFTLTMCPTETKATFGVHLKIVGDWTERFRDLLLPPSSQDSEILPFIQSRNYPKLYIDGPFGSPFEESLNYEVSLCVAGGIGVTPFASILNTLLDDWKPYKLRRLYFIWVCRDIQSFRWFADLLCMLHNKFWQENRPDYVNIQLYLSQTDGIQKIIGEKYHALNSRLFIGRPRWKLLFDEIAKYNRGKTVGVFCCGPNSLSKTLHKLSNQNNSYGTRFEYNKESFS
The target in assay [10] is NADPH oxidase 5 (Homo sapiens) (UniProt Q96PH1). The experiment in a line: NOX5-dependent H2O2 signal modulators, primary screen, NOX inhibitor project, cell-based, HEK293-NOX5, Amplex Red fluorescence (AID 1161). Particulars: HEK293-NOX5, ionomycin, 45 min, higher = more signal.
Chain of NADPH oxidase 5 (Homo sapiens) (Q96PH1 whole entry, looked up): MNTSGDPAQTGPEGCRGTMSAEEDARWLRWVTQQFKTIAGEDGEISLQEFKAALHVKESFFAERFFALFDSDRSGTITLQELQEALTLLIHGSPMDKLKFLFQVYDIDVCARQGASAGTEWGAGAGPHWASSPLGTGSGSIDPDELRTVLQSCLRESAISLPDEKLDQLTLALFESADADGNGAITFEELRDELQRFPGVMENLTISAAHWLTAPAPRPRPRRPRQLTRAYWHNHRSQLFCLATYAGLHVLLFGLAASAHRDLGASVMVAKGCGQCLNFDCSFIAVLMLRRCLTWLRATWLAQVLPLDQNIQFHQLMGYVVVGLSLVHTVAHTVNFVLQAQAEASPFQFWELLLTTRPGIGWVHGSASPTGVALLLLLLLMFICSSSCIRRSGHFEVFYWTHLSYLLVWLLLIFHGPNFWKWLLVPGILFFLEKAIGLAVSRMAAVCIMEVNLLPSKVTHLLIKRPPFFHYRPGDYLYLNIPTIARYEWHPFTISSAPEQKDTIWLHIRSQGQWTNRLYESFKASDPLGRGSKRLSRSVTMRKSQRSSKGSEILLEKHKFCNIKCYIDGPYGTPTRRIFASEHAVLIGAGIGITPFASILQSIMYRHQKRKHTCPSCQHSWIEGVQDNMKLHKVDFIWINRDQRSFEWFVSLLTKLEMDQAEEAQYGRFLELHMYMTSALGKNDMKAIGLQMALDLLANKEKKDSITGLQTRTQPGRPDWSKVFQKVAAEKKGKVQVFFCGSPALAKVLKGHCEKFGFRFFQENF
Assay [11] in a line: A549 cell viability effects, profiling panel, calcein-AM fluorescence, 48 h, basal (AID 1162). Further: test concentration not given here. Particulars: higher = more signal.
Assay [12] in a line: adipocyte viability effects, profiling panel, cell-based, 3T3-L1 adipocytes, calcein-AM fluorescence, 48 h, basal (AID 1163). Further: test concentration not given here. Particulars: 3T3-L1 adipocytes viability, higher = more signal.
Assay [13] in a line: HepG2 cell viability effects, profiling panel, calcein-AM fluorescence, 48 h, basal (AID 1164). Further: test concentration not given here. Particulars: higher = more signal.
Assay [14] can be described thus: MM1S cell viability effects, profiling panel, calcein-AM fluorescence, 48 h, basal (AID 1165).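 Further: viability of MM1S multiple myeloma cells under basal unstimulated conditions; test concentration not given here.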 Particulars: higher = more signal.
The nature of assay [15]: basal RPMI8226 viability, no added stimulus, profiling panel, cell-based, calcein-AM fluorescence, 48 h, PK04 Diversity Set (AID 1166).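 Further: cells grown under basal conditions without added stimulus; test concentration not given here.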 Particulars: RPMI8226 myeloma viability, higher = more signal.
Assay [16] can be described thus: basal HepG2 mitochondrial membrane potential changes, profiling panel, cell-based, JC-1 fluorescence, 24 h, 100 nL compound (AID 1167). Further: test concentration not given here. To be noted: higher = more signal.
Assay [17] is described as follows: basal 3T3-L1 adipocyte mitochondrial potential changes, profiling panel, cell-based, JC-1 fluorescence, 3T3-L1 adipocytes, 24 h, 100 nL compound (AID 1168). Further: test concentration not given here. Particulars: JC-1 mitochondrial fluorescence, higher = more signal, called active from +8 up or from −8 down.
Assay [18] in a line: basal RPMI8226 mitochondrial membrane potential changes, profiling panel, cell-based, JC-1 fluorescence, 24 h, 100 nL compound (AID 1169). Further: test concentration not given here. To be noted: RPMI8226 myeloma, JC-1 mitochondrial potential fluorescence, higher = more signal.
Assay [19] in a line: basal MM1S mitochondrial membrane potential changes, profiling panel, cell-based, JC-1 fluorescence, 24 h, 100 nL compound (AID 1170). Further: test concentration not given here. To be noted: higher = more signal.
A short description of assay [20]: A549 lung cancer cell viability effects, profiling panel, resazurin fluorescence, 24 h, PK04 Diversity Set (AID 1171). Further: test concentration not given here. Particulars: higher = more signal, called active from +8 up or from −8 down. Background: The colour change of resazurin is a common sign of viable cells or microbes.

Calls of active or inactive are those of the source.

As for `COCCn1c(C(=O)N2CCCC2)cc2c1C[C@H]1CN(C(=O)c3ccccc3)[C@@](Cc3ccc(OC)cc3)(C(=O)OC)[C@@H]21`, the z-score in assay [1] is 0.223 (inactive); in [3], 2.9 (inactive); in assay [4], -0.51 (inactive); in assay [5], -0.778 (inactive); in assay [6] it was -1.96 (inactive); in [7] it was 2.69. The z-score was 0.121 (inactive) in assay [8]; 0.435 (inactive) in [9]; -4.54 in assay [10]; 0.476 in assay [11]; 0.238 in [12]; 1.35 in assay [13]. Moreover, the z-score in [14] is 0.776; in assay [15], 0.426; in assay [16] it was 2.71; in [17], 0.0944 (inactive); in assay [18], 0.00347; in assay [19], -0.828. In addition, the z-score in assay [20] is -0.253 (inactive). In assay [2], the composite z-score is 1.15.

As to `Cc1ccc(S[C@]2(C(=O)NCCCN(C)C)CC(=O)N(C(C)C)[C@@H]2c2ccc(CO)cc2I)cc1`, the z-score was 0.997 (inactive) in [1]; 6.19 (inactive) in assay [3]; -0.185 (inactive) in assay [4]; 1.38 (inactive) in [5]; 0.277 (inactive) in assay [6]; -0.265 in assay [7]. Moreover, the z-score was 0.347 (inactive) in assay [8]; -0.675 (inactive) in assay [9]; 2.17 in assay [10]; 2.16 in assay [11]; -0.054 in assay [12]; 0.498 in [13]. Also, the z-score in assay [14] is -3.07; in assay [15], -1.37; in assay [16] it was 2.47; in assay [17], 1.06 (inactive); in assay [18], -0.423; in assay [19], -2.32. In addition, the z-score in [20] was 0.505 (inactive). The composite z-score in assay [2] was 0.264.

Regarding `COCCOC(=O)N1C(=O)[C@@]2(c3cc(C#CC4(O)CCCCCC4)ccc31)[C@H](c1ccc(O)cc1)N1[C@H](c3ccccc3)[C@H](c3ccccc3)OC(=O)[C@H]1[C@@H]2C(=O)N1CCc2cc(OC)c(OC)cc2C1`, the z-score was 1.23 (inactive) in assay [1]; -0.0535 (inactive) in [3]; 0.49 (inactive) in assay [4]; 0.44 (inactive) in assay [5]; 0.286 (inactive) in [6]; 0.0108 in assay [7]. The z-score is -0.0758 (inactive) in [8]; 0.139 (inactive) in [9]; 0.979 in [10]; -0.742 in assay [11]; 0.0633 in assay [12]; -0.592 in assay [13]. In addition, the z-score in assay [14] was -0.435; in assay [15], -0.165; in assay [16], -0.206; in assay [17] it was -0.947 (inactive); in assay [18] it was 0.83; in assay [19], -0.494. The z-score in assay [20] is 1.65 (inactive). This compound also returned a composite z-score in assay [2] of -0.0099.

`CN1C(=O)C2C=CC(C(O)c3ccccc3)N(NC(=O)OC(C)(C)C)C2C1=O` (stereo not given): the z-score in [1] was -1.18 (inactive); in [3], -0.0278 (inactive); in assay [4], 0.519 (inactive); in [5], 0.303 (inactive); in assay [6], 1.25 (inactive); in assay [7], -1.04. Also, the z-score in assay [8] is -1.08 (inactive); in assay [9] it was -0.302 (inactive); in assay [10], -1.87; in assay [11], -1.66; in [12] it was 0.103; in [13], -0.983. The z-score in [14] is -0.965; in assay [15] it was -0.386; in assay [16], -1.22; in assay [17], -0.0572 (inactive); in assay [18], -0.306; in [19], 0.32. For the same compound, the z-score in [20] is -0.449 (inactive). This compound also yielded a composite z-score in assay [2] of 0.199.

The values are drawn from PubChem BioAssay.
